Experimental data reported in ChEMBL document CHEMBL4513216, “Probing the Open Global Health Chemical Diversity Library for Multistage-Active Starting Points for Next-Generation Antimalarials” (ACS Infect Dis, 2020).
Out of some 69,000 compounds screened, about 8,600 (12%) showed an effect of 50% or more. The sample holds strong results, similar compounds and a random draw of the others, so the mix is not that of the screen.

Tested on: Plasmodium berghei
Assay: Screen against P. berghei liver stage (PbLuc), transformed with Luciferase, at 10uM
Type: functional, HepG2
Settings: tested at 10 uM

Row | SMILES | INHIBITION
1 | Cc1nc(C(=O)N[C@H]2COC[C@@H]2N2CCCCC2)cs1 | 11.3%
2 | CCC(C)[C@H](N)c1nnc(SCC(=O)Nc2ccc(Br)cc2)o1 (stereo partly drawn) | 41.1%
3 | CNCC(=O)Nc1cccc(-c2cnc(NCCS(C)(=O)=O)nc2)c1 | 45.6%
4 | Cc1cc2c(c(-c3c[nH]c(C)n3)c1)OC(CN)C2 (stereo not drawn) | 11.6%
5 | CS(=O)(=O)Nc1ccn(Cc2cccc(Cl)c2)n1 | 22.6%
6 | CCNc1ncc(C(=O)NC(c2ccccc2)c2ccco2)cn1 (stereo not drawn) | 33.4%
7 | Cc1ccc(-n2cccn2)cc1S(=O)(=O)N1C[C@H](C2CC2)[C@@H](N)C1 | 59.5%
8 | CCn1c(C)nnc1SCCNc1cc(N2CCOCC2)ncn1 | 14%
9 | CC(C(=O)NC(N)=O)N1CCN(c2ccc(C#N)cc2F)CC1 (stereo not drawn) | -45%
10 | CNC(=O)CN1CC[C@H]2CN(C(=O)c3ccccc3F)C[C@H]2C1 | 19.4%
11 | CCCn1c(C)c(CC(=O)N(C)CCO)c2c1CC(C)(C)CC2=O | 48.1%
12 | CCC(CC)(CNC(=O)OC(C)(C)C)NC(=O)C1CCCO1 (stereo not drawn) | 56.6%
13 | Cn1c(N2CCOCC2)nc2cc(C(=O)N3CCCOCC3)ccc21 | -24.6%
14 | CCCc1ccc(CN2CCC3(CCC(=O)N(C)CC3)CC2)o1 | 21.2%
15 | Cc1ncc2c(c1CNC(=O)C1(C)CCCO1)CCNC2 (stereo not drawn) | 56.3%
16 | CC(C1CCN(Cc2c(Cl)ccc(O)c2Cl)CC1)N1CCN(C)CC1 (stereo not drawn) | 21.145%
17 | CC(=O)N1CCN(C(=O)CN2CCCC2Cn2nc(C)cc2C)CC1 (stereo not drawn) | -14.6%
18 | COc1ccc(CNc2cc3[nH]c(O)nc3cc2C)cc1 | 29.1%
19 | N#Cc1cnc2ccccc2c1N1CCN(CCC(=O)O)CC1 | 5.87%
20 | CCC[C@H]1CN(CCS(C)(=O)=O)C[C@@H]1NC(=O)c1cc(CC)on1 | 50.1%
21 | CC(Cc1ccco1)NC(=O)Nc1cccnc1 (stereo not drawn) | -10.1%
22 | CCN1CCC(N2CCC(C(=O)N(C)C)CC2)CC1 | 15.6%
23 | Cc1cc(C(=O)N2CCC3(CC2)C(=O)N(C)CCN3CC(C)C)c(C)o1 | 49.4%
24 | Cc1cccc(Nc2ccc(C3CCN(Cc4ncc[nH]4)CC3)nc2)n1 | 36%
25 | CC(=O)NCCCC(=O)NC(C)c1nnc2n1CCC2 (stereo not drawn) | 1.75%
26 | O=c1[nH]c2cn(-c3cccc(Cl)c3)c(=O)n2n1Cc1cccc(F)c1 | 34%
27 | FC(F)(F)Oc1cccc(CNCc2ccc(-n3cncn3)nc2)c1 | 20.9%

Row | SMILES | INHIBITION
28 | Cc1cnn(CCNCC(O)COc2c(C)ccc(C)c2C)c1 (stereo not drawn) | 52.7%
29 | CN1CCN(C(=O)NC2CCCC2)Cc2cccnc21 | -29.3%
30 | CC(=O)N1CCO[C@@H]2CN(Cc3ccccc3Cl)C[C@@H]2C1 | 38.5%
31 | CO[C@H]1CCN(S(=O)(=O)c2cn(C)cn2)[C@H]1Cc1cnn(C)c1 | 10.8%
32 | CCn1nc(C)c(CNC(=O)NCC(C)(O)c2ccc(C)o2)c1C (stereo not drawn) | -8.5%
33 | CS(=O)(=O)NCC1CCCCN1C(=O)c1ccsc1 (stereo not drawn) | 59.5%
34 | COCc1n[nH]/c(=N\C(=O)c2c3c(nc4onc(C)c24)CCC3)s1 | 10.7%
35 | FC(F)(F)c1cccc(CN2CCOC[C@H](Oc3cccnc3)C2)c1 | 63.8%
36 | Cc1ccc2nc(-c3cnc(N)nc3)cc(C(=O)N(C)C)c2c1 | 13.5%
37 | CC(=O)c1cccc(NC(=O)NCCc2nnc[nH]2)c1 | 66.5%
38 | O=C(Cc1cccs1)NS(=O)(=O)c1cccc2cnccc12 | 36.3%
39 | CCc1ncc(C(=O)NCCNc2ccncc2)s1 | 23.4%
40 | O=C(c1ccc(O)nc1)N1CCc2ccc(O)cc2C1 | 11.7%
41 | COCCC(=O)NCCc1nc2cc(-c3ccc(OC)cc3)ncn2n1 | 23.5%
42 | CS(=O)(=O)c1cnc(CC2CC2)nc1C1CCCNC1 (stereo not drawn) | 41.7%
43 | O=C(c1cccnc1O)N1CCN(Cc2ccccc2F)CC1 | 54.1%
44 | CC(C)OCCC(=O)N1CCN(CC(O)c2ccccc2)CC1 (stereo not drawn) | -12.5%
45 | O=C1C[C@@H]2CC[C@H](CN1)N2C(=O)CCc1ccccc1 | 11.2%
46 | OCCNc1cc(-c2ccncc2)ncn1 | 47.1%
47 | Clc1ccc(OCCc2cc(C3CCN(c4ncccn4)C3)n[nH]2)cc1 (stereo not drawn) | 36.22%
48 | CC(O)CN1CCC(CNCc2cccc(OC(F)(F)F)c2)CC1 (stereo not drawn) | 35.4%
49 | CC(CNC(=O)N(C)Cc1ccco1)N1CCc2sccc2C1 (stereo not drawn) | 11.4%
50 | O=C(Nc1ccc(F)cc1)N1CCN(Cc2noc(C3CC3)n2)CC1 | -3.2%
51 | Cc1c(C(=O)N2CCC(N3CCCCC3)CC2)n(C)c2ccc(Cl)cc12 | 69.3%
52 | COc1ccc2c(c1)OCC(Cc1ccc(C)nc1N)C2 (stereo not drawn) | 57.2%
53 | C=c1ncsc1=C1NC(c2cccc(CN3CCOCC3)c2)=NO1 | 12.6%
